# From PubChem
# AmpC no deterg: blocks E. coli AmpC beta-lactamase in detergent-free assay; AmpC nitrocefin hydrolysis, absorbance 480 nm, 0.0001% Triton; AID 485341; Potency, µM (titrated, usually from 57.1 µM), actives largely listed as inhibitors; 0.52% of 330,000 active; P00811; also: nearly all actives have a fitted effect of over 20% in size
# Target sequence (P00811 whole entry, looked up): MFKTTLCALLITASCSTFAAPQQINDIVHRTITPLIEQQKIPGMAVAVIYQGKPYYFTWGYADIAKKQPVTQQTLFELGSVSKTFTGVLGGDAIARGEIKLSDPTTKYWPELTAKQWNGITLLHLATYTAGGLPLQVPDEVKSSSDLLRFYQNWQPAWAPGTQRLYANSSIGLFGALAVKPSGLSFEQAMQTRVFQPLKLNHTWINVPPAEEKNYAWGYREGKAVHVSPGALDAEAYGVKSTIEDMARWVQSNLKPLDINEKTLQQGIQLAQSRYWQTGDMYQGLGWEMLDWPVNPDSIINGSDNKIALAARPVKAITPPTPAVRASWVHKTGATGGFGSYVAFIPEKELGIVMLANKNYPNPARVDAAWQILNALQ
#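 AmpC (5.3 nM in the dispensed reagent) in 20 mM phosphate pH 7.0 with 0.01% (detergent screen) or 0.0001% Triton X-100 was preincubated with compounds for 15 min at room temperature. Nitrocefin was then added from an 800 uM solution, and hydrolysis was followed at 480 nm.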
# AmpC inh detg: inhibitors of E. coli AmpC beta-lactamase with detergent. P00811. AmpC hydrolysis of nitrocefin, absorbance 480 nm, 0.01% Triton. Potency, µM (titrated, usually from 114 µM), hits mostly inhibitors. 0.041% of 370,000 active. AID 485294; also: nearly all actives have a fitted effect of over 25% in size
#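 20 mM phosphate pH 7.0 + 0.01% (detergent screen) or 0.0001% Triton X-100; 5.3 nM AmpC reagent; cpd preinc 15 min RT; nitrocefin (800 uM stock) to start; A480 q20 s × 4 min; Activity was normalised to no-enzyme and no-compound control wells.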
# Pf growth 48h: inhibits P. falciparum growth in the first generation, 48 h; P. falciparum luciferase growth in erythrocytes, 48 h; 5.9% of 310,000 active; AID 504832; Potency, µM (highest dose often 28.7 µM), hits mostly inhibitors
#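 Luciferase-expressing parasites in RBCs, 2% Hct / 0.1% parasitemia final; RPMI 1640 + 0.5% Albumax; 37 C, 5% CO2, one generation; luminescence read-out, lower signal = inhibition.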
# Sm TGR inh: blocks Schistosoma mansoni thioredoxin glutathione reductase; purified TGR, DTNB reduction, TNB absorbance 405 nm; Q962Y6; 3% of 360,000 active; Potency, µM (doses to about 114 µM), usual class: inhibitors; AID 485364; also: nearly all actives have a fitted effect of over 60% in size
#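 Kinetic colorimetric format: TGR-catalysed, NADPH-driven DTNB reduction monitored via TNB absorbance. Enzyme dispensed at 20 nM; compound exposure 15 min at room temperature before reaction start.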
# SARS PLP yeast: blocks SARS-CoV papain-like protease in a yeast assay; S. cerevisiae expressing SARS-CoV PLpro, growth rescue; Potency, µM (top dose mostly 32.9 µM), most hits filed as activators; 0.19% of 330,000 active; calls by dose curve; also: nearly all actives have a fitted effect of over 55% in size
# Pf growth 96h: inhibits malaria parasite growth, 96 h | P. falciparum luciferase reporter growth, 96 h | Potency, µM (highest dose often 28.7 µM), actives largely listed as inhibitors | 6.9% of 320,000 active
#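 Parasite growth measured via integrated firefly luciferase reporter in P. falciparum. Infected erythrocytes at 2% hematocrit, 0.05% parasitemia final were treated 96 hours at 37 C under 5% CO2, and luminescence was read.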
# A number is an active result; i = inactive; ? = inconclusive; nt = not tested or not shown; [ ] = dose if it differs, or a comment. Hits are enriched below; roughly 12% of the tested compounds scored in any of these assays. Unless noted, calls follow the shape of the dose curve; as a rule, active = well fitted curve in the direction sought with a large enough effect; inconclusive = small, poorly fitted or top-dose-only effect, or another doubt; inactive = no such curve, though single readings can be large; an effect the other way counts as inactive or inconclusive.
SMILES,AmpC no deterg,AmpC inh detg,Pf growth 48h,Sm TGR inh,SARS PLP yeast,Pf growth 96h
CC(CNC(=O)CCn1ccc2cc(S(=O)(=O)N3CCCC3)ccc21)c1ccccc1 (stereo unspecified),i,i,?,i,i,12µM
COc1ccc(N2CCN(C(=O)Cc3ccc(S(=O)(=O)N4CCOCC4)s3)CC2)cc1,i,i,?,i,i,?
CCOC(=O)C1=C(C)Nc2nnnn2C1c1ccc(OC)c(Br)c1 (stereo unspecified),i,i,?,i,i,12µM
Cc1cc(Br)cc(C)c1NC(=O)c1cnc2ccccn2c1=O,nt,i,nt,i,nt,nt
COc1ccc(-c2cn3nc(N4CCCC(C(=O)Nc5ccc(C)c(C)c5)C4)sc3n2)cc1 (stereo unspecified),nt,i,nt,i,nt,nt
Cn1c(=O)c2cn3c(c2n(C)c1=O)C(c1ccccc1)CC(c1ccccc1)=N3 (stereo unspecified),nt,i,?,13µM,nt,i
O=C(N/N=C/c1ccc(Br)s1)c1ccccc1[N+](=O)[O-],i,?,i,i,i,i
c1ccc(-c2cnnn2-c2ccccc2)cc1,i,i,i,i,i,0.828µM
O=C(COC(=O)/C=C/c1ccccc1)NCCNC(=O)COC(=O)/C=C/c1ccccc1,i,i,i,i,i,i
CCOC(=O)c1c(C)[nH]c(CCC(=O)NCc2cc(OC)c(OC)c(OC)c2)c1C,nt,i,nt,i,nt,nt
CC(C)COC(=O)NCC12C=CC(O1)C1C(=O)N(c3ccc(Cl)cc3)C(=O)C12 (stereo unspecified),i,i,i,1.6µM,i,i
Cc1sc2c(c1C)c(=O)nc1n2Cc2ccccc2-1,i,i,i,i,i,nt
O=C(CCCc1ccccc1)Nc1ccc(S(=O)(=O)N2CCOCC2)cc1,i,i,?,i,i,10µM
O=C(Cn1nc(-c2ccco2)ccc1=O)Nc1cc(C(F)(F)F)ccc1Cl,i,i,i,50.1µM,i,i
Cc1cc(C)c(C)c(S(=O)(=O)NCCCN2CCCC2=O)c1C,i,i,i,i,i,i
CC(C)Cc1nc(N2CCN(C(=O)c3ccco3)CC2)c(C#N)c2c1CCCC2,i,i,?,i,i,i
CCOc1ccccc1NC(=O)CNC(=O)c1nn(-c2ccc(OC)c(OC)c2)c(=O)c2ccccc12,i,i,13µM,i,i,?
C=C(C)COc1ccc(-c2[nH]ncc2Oc2ccccc2OC)c(O)c1,nt,i,13µM,i,nt,i
COC(=O)NCCOc1nc(N(C)C)nc(N(C)C)n1,i,i,i,i,i,i
O=C(C(Cc1ccccc1)n1cccc1)N1CCc2ccccc21 (stereo unspecified),i,?,?,35µM,i,?
Cc1ccc(-n2nc(C)c3c(C(=O)NCCc4ccccc4)cc(C)nc32)cc1,nt,i,nt,i,nt,nt
COc1ccc(NC(=O)Cn2cc(C(=O)c3ccccc3OC)c(=O)c3ccc(C)nc32)cc1OC,nt,i,nt,i,nt,nt
Cc1sc2ccc3sccc3c2[n+]1C,i,i,i,i,i,15µM
COc1cc(OC)cc(-c2c(-c3cccs3)c3cc(-c4cc(OC)c(OC)c(OC)c4)ccc3n2C)c1,i,nt,nt,nt,i,nt
CN(CC(=O)Nc1ccccc1C(=O)N1CCCC1)S(=O)(=O)c1ccc(Cl)cc1,i,i,nt,i,i,i
SMILES,AmpC no deterg,AmpC inh detg,Pf growth 48h,Sm TGR inh,SARS PLP yeast,Pf growth 96h
Cc1ccc(-c2csc3nc(SCC(N)=O)n(Cc4ccccc4)c(=O)c23)cc1,i,?,13µM,i,i,i
Cc1ccc(-c2c(C)c(-c3ccc(F)cc3)nc(N)c2C#N)o1,i,i,i,28µM,i,i[5.75 µM]
Cc1ccc(NC(=O)CCSc2nnc(C)s2)cc1,i,?,i,i,i,i
C[C@@]12CCC3[C@@](CC[C@@H]4[C@](C)(C(=O)O)CCC[C@@]34C)(C[C@H]1O)C2 (stereo partly specified),i,i,i,i,i,?
CN(C)C(=O)/C(=C/c1cn(-c2ccccc2)nc1-c1cccc([N+](=O)[O-])c1)NC(=O)c1ccccc1,i,i,i,i,i,i
COc1cc2c(cc1OC)C(c1cc3ccc(C)cc3[nH]c1=O)N(C(=O)c1ccco1)CC2 (stereo unspecified),i,i,13µM,i,i,i
Cc1cccc(C)c1NC(=O)Cn1c(=O)n(Cc2ccccc2)c(=O)c2c(C)c(C(=O)N(C)C)sc21,nt,i,nt,i,nt,nt
Cc1cc(N2CCN(C)CC2)nc2ccc(NC(=O)c3ccc(C(C)(C)C)cc3)cc12,nt,i,nt,i,nt,nt
CN(CCOc1cccc2ccccc12)Cc1ccccc1,i,i,i,i,i,4.1µM
CCOC(=O)NC(=O)CN1C(=O)NC(C)(c2ccccc2)C1=O (stereo unspecified),i,i,i,i,i,1.85µM
COc1ccc2c(CNCc3ccco3)c(C(=O)O)n(Cc3ccc(F)cc3Cl)c2c1,nt,i,nt,i,nt,nt
CC(=O)c1ccc(N2CCN(C(=O)c3ccc(C(=O)c4ccccc4)cc3)CC2)cc1,i,?,i,i,i,5.2µM
CC(Oc1ccccc1)C(=O)Nc1ccc(C(=O)OCc2cc(=O)n3nc(C4CC4)sc3n2)cc1 (stereo unspecified),nt,i,nt,i,nt,nt
Cc1ccc(N2C(=O)C3C4C=CC(CNC(=S)Nc5ccc(Cl)cc5)(O4)C3C2=O)cc1 (stereo unspecified),i,i,i,7.1µM,i,?
CCOC(=O)c1cc2c(=O)n3ccccc3nc2n(C)c1=NC(=O)c1c(-c2c(F)cccc2Cl)noc1C,nt,i,nt,i,nt,nt
CCC(C)C(=O)OC1CC(O)C=C2C=CC(C)C(CCC(O)CC(O)CC(=O)O)C21 (stereo unspecified),nt,nt,i,nt,nt,i
CCOC(=O)C1CCN(Cc2ccccn2)CC1,i,i,i,i,i,10µM
Cc1cccc(N(CC(=O)NCCSCc2ccco2)S(=O)(=O)c2ccccc2)c1,i,i,?,31.6µM,i,?
Cc1cc(S(=O)(=O)N2CCCCC2CCNC(=O)C(=O)NCc2cccnc2)ccc1F (stereo unspecified),i,i,?,i,i,13µM
COc1ccccc1NC(=O)CSc1nc2c(oc3ccccc32)c(=O)n1-c1ccc(C)cc1,nt,i,nt,i,nt,nt
Cc1cc(C2=CC(C)(c3cc(C)oc3C)Nc3nc(C(F)(F)F)nn32)c(C)o1 (stereo unspecified),i,i,9.3µM,10µM,i,i
CCOCCCNC(=O)c1cc(-c2ccc(Br)s2)nc2ccccc12,i,i,nt,i,i,10.4µM
COC(=O)c1ccc(NC(=O)N2CCc3c([nH]c4ccccc34)C2c2ccc(C)cc2)cc1 (stereo unspecified),nt,i,nt,i,nt,nt
CCOc1ccc(C2C(C(=O)c3ccco3)=C(O)C(=O)N2CCCn2ccnc2)cc1OC (stereo unspecified),i,i,i,i,i,i
NC(=O)CSc1nnc(-c2cccc(S(=O)(=O)N3CCOCC3)c2)n1C1CCCCCC1,i,i,nt,i,i,?
